High-throughput results as filed in PubChem BioAssay.
Compounds with a hit are over-represented: about 12% of the library has one in this group of screens.
PLK1 PBD block = inhibitors of human PLK1 polo-box domain binding; Plk1 PBD binding of FITC phosphopeptide, fluorescence polarization; 360,000 compounds, 2.8% hits; P53350; Potency, µM, for inactives: max response, negative = inhibition, actives largely listed as inhibitors; AID 720504; further: series mostly up to about 57 µM; on the % scale 0 is the no-effect control and ±100 the full control effect; nearly all actives have a fitted effect of over 65% in size
G9a inh = inhibitors of human histone lysine methyltransferase G9a | Q96KQ7 | G9a H3K9 monomethylation, AlphaScreen, 2 h | Potency, µM (highest dose often 102 µM), inactives show at the highest dose activity, negative = inhibition, most hits filed as inhibitors | 350,000 compounds, 8.8% hits | AID 504332; further: on the % scale 0 is the no-effect control and ±100 the full control effect; nearly all actives have a fitted effect of over 75% in size
Target sequence (Q96KQ7 913-1193 limits assumed): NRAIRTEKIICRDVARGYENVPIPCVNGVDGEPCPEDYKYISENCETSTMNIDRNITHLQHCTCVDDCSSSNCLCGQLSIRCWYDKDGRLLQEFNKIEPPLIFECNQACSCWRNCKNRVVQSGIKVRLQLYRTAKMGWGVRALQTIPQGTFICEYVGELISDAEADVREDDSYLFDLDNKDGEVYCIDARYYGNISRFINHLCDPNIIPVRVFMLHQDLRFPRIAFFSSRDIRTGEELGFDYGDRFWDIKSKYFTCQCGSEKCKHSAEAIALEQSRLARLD
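Chemiluminescent proximity detection of H3K9 monomethylation, read after 10 min bead incubation in the dark. Reaction: 20 nM G9a, 500 nM biotin-H3K9 peptide, 20 uM SAM cofactor, 2 h, room temperature, following 15 min enzyme-compound preincubation.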
HP1b binding inh = inhibitors of HP1-beta chromodomain binding to methylated histone tails. P83916. AlphaScreen HP1-beta / biotin-H3K9me3 peptide binding. Potency, µM (doses to about 114 µM), inactives show top-dose activity change, negative = inhibition, most hits filed as inhibitors. 390,000 compounds, 0.56% hits; further: nearly all actives have a fitted effect of over 70% in size
Target sequence (P83916 whole entry, looked up): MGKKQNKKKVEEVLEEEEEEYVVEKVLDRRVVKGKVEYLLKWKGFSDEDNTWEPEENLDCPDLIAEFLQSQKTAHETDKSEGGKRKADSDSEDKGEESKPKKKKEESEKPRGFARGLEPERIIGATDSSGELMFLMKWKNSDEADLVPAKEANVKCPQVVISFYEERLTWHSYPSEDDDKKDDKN
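HP1-beta protein (50 nM final) preincubated 30 min at room temperature with biotinylated H3(1-18)K9me3 peptide (50 nM) in PBS pH 7.4, 0.01% Tween-20, then compound added for 30 min. AlphaScreen streptavidin donor/nickel chelate acceptor beads (10 ug/mL final), 30 min dark, luminescence read.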
BAZ2B inh = BAZ2B (human) inhibition; AID 504333; Potency, µM (titrated, usually from 114 µM), inactives show at the top dose activity change, negative = inhibition, hits mostly inhibitors; AlphaScreen BAZ2B-H3K14Ac peptide displacement; 360,000 compounds, 4.4% hits; further: on the % scale 0 is the no-effect control and ±100 the full control effect; nearly all actives have a fitted effect of over 60% in size
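BAZ2B (50 nM) with biotin-H3(5-23)K14Ac peptide (50 nM) in PBS pH 7.4, 0.01% Tween-20, preformed 30 min, then compound 30 min at room temperature; top concentration 110uM. AlphaScreen streptavidin donor/nickel chelate acceptor beads (10 ug/mL final), 20 min dark, signal read.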
Sfp inh = inhibitors of Bacillus subtilis Sfp phosphopantetheinyl transferase; Q9F4F7; Biochemical Sfp PPTase activity, qHTS; Potency, µM, for the others: largest response in the series, negative = inhibition, most hits filed as inhibitors; 310,000 compounds, 3.5% hits; AID 1490;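 further: the enzyme is Sfp with the accession as filed and its product quenches rhodamine fluorescence; 0% = enzyme reaction without inhibitor and -100% = no enzyme wells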
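Fluorescence-quenching assay with 15 nM Sfp, 5 uM rhodamine-CoA and 12.5 uM BHQ-2-labelled ybbR peptide in pH 7.6 Hepes/MgCl2 buffer. Enzyme was pre-incubated with compound for 15 min at room temperature. Rate was taken from the 30-min fluorescence change (525/598 nm).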
JMJD2A Tudor = JMJD2A Tudor domain (human) inhibition; 390,000 compounds, 4.4% hits; AlphaScreen JMJD2A-Tudor / H3K4me3 peptide binding; O75164; Potency, µM (titrated, usually from 114 µM), inactives show at the highest dose activity change, negative = inhibition, most hits filed as inhibitors; further: on the % scale 0 is the no-effect control and ±100 the full control effect; nearly all actives have a fitted effect of over 50% in size
Numbers without * were called inactive; [ ] = dose if it differs, or a comment. The call rests on the fitted dose curve; in most records, active means well fitted curve in the direction sought with a large enough effect; inconclusive means small, poorly fitted or top-dose-only effect, or another doubt; inactive means no such curve, though single readings can be large; an effect the other way counts as inactive or inconclusive. Potency means the concentration at half of the fitted maximal effect.

How did O=[N+]([O-])c1ccc(CNCCc2ccccc2)cc1 do in these assays?
PLK1 PBD block: 4.3%; G9a inh: 7.94µM*; HP1b binding inh: inconclusive; BAZ2B inh: 50.1µM*; Sfp inh: -18.9%; JMJD2A Tudor: 20µM*

How did C(#CCN1CCOCC1)COCC#Cc1ccccc1 do in these assays?
PLK1 PBD block: -1.3%; G9a inh: inconclusive; HP1b binding inh: 36.8%; BAZ2B inh: inconclusive; Sfp inh: 15.1%; JMJD2A Tudor: inconclusive

How did CCCCCSc1cc(OC)c(CCN(C)C)cc1OC do in these assays?
PLK1 PBD block: -15.0%; G9a inh: 3.5%[59 µM]; HP1b binding inh: inconclusive; BAZ2B inh: 44.7µM*; Sfp inh: -11.7%; JMJD2A Tudor: inconclusive

How did CC1(C)OC(c2ccccc2)=C/C(=C/C=C2C(=O)NC(=S)NC2=O)O1 do in these assays?
PLK1 PBD block: 8.1%; G9a inh: 10µM*; HP1b binding inh: 11.2µM*; BAZ2B inh: 10µM*; Sfp inh: 39.8µM*; JMJD2A Tudor: inconclusive

How did Cc1ccccc1-n1c(/C=C/c2ccc(O)cc2)nc2ccccc2c1=O do in these assays?
G9a inh: 15.1%[59 µM]; HP1b binding inh: 64.1%; BAZ2B inh: 8.7%; JMJD2A Tudor: -14.1%

What do the screens show for `Cc1ccc(N=Cc2c(O)n(-c3ccc(C)cc3)c(=O)[nH]c2=O)cc1`?
PLK1 PBD block: -12.3%; HP1b binding inh: 52.4%; JMJD2A Tudor: -15.0%

How did O=C(CCC1N=C2c3ccccc3N=C(SCc3cccc(Cl)c3)N2C1=O)N1CCN(c2ccccc2)CC1 (stereo not given) do in these assays?
G9a inh: inconclusive; HP1b binding inh: 14.9%; BAZ2B inh: -27.2%; JMJD2A Tudor: -31.2%

Results for C=CCc1cc(C)ccc1OCCCC(C(=O)OCC)C(=O)OCC ?
PLK1 PBD block: -28.3%; G9a inh: 112.0%[59 µM]; HP1b binding inh: 166.8%; BAZ2B inh: 169.1%; Sfp inh: 4.1%; JMJD2A Tudor: 3.5%

How did Clc1ccc(C(Cn2ccnc2)OCc2csc3c(Cl)cccc23)c(Cl)c1 (stereo not given) do in these assays?
PLK1 PBD block: 2.1%; G9a inh: 12.6µM*; HP1b binding inh: 6.6%; BAZ2B inh: 10µM*; JMJD2A Tudor: 28.2µM*

Results for O=C1C(I)=CC(=C(c2cc(I)c(O)c(I)c2)c2ccccc2C(=O)O)C=C1I ?
G9a inh: inconclusive; Sfp inh: 31.6µM*

What do the screens show for `Cc1ccc(-n2c(/C=C/c3cc(Br)cs3)nc3ccccc3c2=O)cc1C`?
G9a inh: 4.3%[59 µM]; HP1b binding inh: 30.3%; BAZ2B inh: -8.1%; JMJD2A Tudor: -4.6%

What do the screens show for `CC1=C(O)C(=O)C=C2C1=CC=C1C2(C)CCC2(C)C3CC(C)(C(=O)O)CCC3(C)CCC12C` (stereo not given)?
PLK1 PBD block: 2.12µM*; HP1b binding inh: inconclusive; JMJD2A Tudor: 20µM*

What do the screens show for `CCOC(=O)[C@]12Cc3cc(Cl)ccc3[C@H]1N(CC(=O)OC)C(=O)c1ccccc12`?
PLK1 PBD block: 4.23µM*

How did COc1ccc(N=Nc2c(O)[nH]c(=S)[nH]c2=O)cc1 do in these assays?
PLK1 PBD block: -20.3%; G9a inh: inconclusive; HP1b binding inh: -8.0%; BAZ2B inh: -35.8%; Sfp inh: -26.9%; JMJD2A Tudor: -22.4%

Results for CCC(CC)N1CCN(C(=O)Cc2ccccc2)CC1 ?
PLK1 PBD block: 0.0%; G9a inh: 11.2µM*; HP1b binding inh: inconclusive; BAZ2B inh: inconclusive; Sfp inh: -7.4%; JMJD2A Tudor: 3.16µM*

Results for COC(=O)c1ccc(CN2CCN(Cc3ccccc3)CC2)cc1 ?
PLK1 PBD block: -4.1%; G9a inh: -5.8%[59 µM]; HP1b binding inh: 4.0%; BAZ2B inh: -10.0%; Sfp inh: 3.1%; JMJD2A Tudor: 79.4µM*

What do the screens show for `CCN1C[C@@]2(COC)CCC(OC)[C@]34C5C[C@]6(O)[C@@H](OC)C[C@](OC(C)=O)(C([C@H](OC)C23)[C@H]14)C5[C@H]6OC(=O)c1ccc(OC)cc1` (stereo not given in full)?
Sfp inh: 29.3%

Results for CCN(CC)C(=O)CN1CCN(c2ccccc2F)CC1 ?
PLK1 PBD block: 2.4%; G9a inh: 31.6µM*; HP1b binding inh: inconclusive; BAZ2B inh: inconclusive; Sfp inh: -20.3%; JMJD2A Tudor: 8.91µM*

Results for CCn1c(N)c(C(=O)NC)sc1=S ?
PLK1 PBD block: 2.67µM*; G9a inh: inconclusive; HP1b binding inh: -68.1%; BAZ2B inh: inconclusive; Sfp inh: 2.24µM*; JMJD2A Tudor: 56.2µM*

How did Cc1ccc2[nH]c(C)c(CCNCc3cccnc3)c2c1 do in these assays?
PLK1 PBD block: -2.0%; G9a inh: 50.1µM*; HP1b binding inh: 22.7%; BAZ2B inh: inconclusive; Sfp inh: -2.3%; JMJD2A Tudor: 7.0%

Results for C[C@@]12CCC(=O)C=C1C=C[C@H]1[C@H]3CC[C@](O)(CCC(=O)O)[C@]3(C)CC[C@@H]12 ?
G9a inh: 8.5%[21.5 µM]; Sfp inh: 21.0%

Results for COc1ccc(-c2cc(C(=O)N3CCN(c4ccccc4OC)CC3)c3cc(C(C)C)ccc3n2)cc1 ?
G9a inh: -7.9%[59 µM]; HP1b binding inh: 20.4%; BAZ2B inh: inconclusive; JMJD2A Tudor: -25.1%

What do the screens show for `Cc1ccc(N)c(C)c1`?
PLK1 PBD block: 1.4%; G9a inh: -4.8%[0.501 µM]; HP1b binding inh: 41.3%; BAZ2B inh: 5.5%; JMJD2A Tudor: -12.4%

Results for c1ccc2c(c1)CN(Cc1ccc3c(c1)OCO3)Cc1cnnn1-2 ?
PLK1 PBD block: -19.8%

How did O=C1NC(=O)N(Cc2ccccc2)C(=O)/C1=C\N1CCCc2ccccc21 do in these assays?
PLK1 PBD block: -20.0%; G9a inh: inconclusive; HP1b binding inh: 15.0%; BAZ2B inh: -33.2%; Sfp inh: inconclusive; JMJD2A Tudor: -31.8%

Results for Cc1c(N=Nc2c(O)n(Cc3ccccc3)c(=O)[nH]c2=O)c(=O)n(-c2ccccc2)n1C ?
PLK1 PBD block: -20.3%; G9a inh: inconclusive; HP1b binding inh: 39.3%; BAZ2B inh: 10µM*; Sfp inh: 7.2%; JMJD2A Tudor: 20µM*

Results for CC(=O)O.CC(=O)O.[Cd] ?
Sfp inh: 25.1µM*

Results for CCOc1ccc(C(C)=O)cc1Cc1c(O)[nH]c(=S)[nH]c1=O ?
PLK1 PBD block: 29.9µM*; HP1b binding inh: inconclusive; BAZ2B inh: 4.4%; Sfp inh: 44.7µM*; JMJD2A Tudor: 89.1µM*
